# Laboratory results reported in PubChem BioAssay (NCATS).
# Inconclusive results are not listed. Unmarked numbers belong to inactive results. Active and inactive are the calls of the source. Calls come from the whole dose curve; as a rule, active = well fitted inhibition curve with a large enough effect; inconclusive = small, poorly fitted or top-dose-only effect; inactive = no such curve, though single readings can be large or run the other way.
# Test: BET inhibitor-based combinations targeting novel dependencies in MECOM-rearranged (r) AML: MV-4-11 cell line (AID 2202233); note: nearly all actives have a fitted effect of over 45% in size
# Details: MV-4-11 AML viability, CellTiter-Glo luminescence, 48 h; series mostly up to 46 µM; viability, % of control: at the top concentration
# Excerpt: Ecotropic viral insertion site 1 (EVI1) is located on chromosome 3q26.2 as part of the MECOM (MDS and EVI1 complex) locus. Under normal hematopoiesis, EVI1 is a regulator of hematopoietic stem cell maintenance and self-renewal and EVI1 levels decrease as the cells differentiate. In approximately 5-10% of de novo acute myeloid leukemia (AML) EVI1 is aberrantly expressed, including Chromosomal inv(3)(q21;q26.2) or t(3;3)(q21;q26.2) alterations (MECOM-r) that account for about 50% of AML with EVI1 overexpression 31. AMLs with high levels of EVI1 have a poor prognosis and an overall survival time averaging between 10-14 months. EVI1 overexpression confers resistance in leukemia cells, highlighting the need to develop new targeted therapies for EVI1 overexpressing AMLs. Here, we performed an unbiased chemical drug screening by evaluating the single agent activity of a collection of 2,480 oncology-focused, approved and investigational drugs (NCATS Mechanism Interrogation Plates, MIPE v5.0) against a panel of seven AML cell lines. These included four MECOM-r cell-lines (AML-191, AML-194, UCSD-AML1 and HNT-34) and three non-MECOM-r AMLs (MV4-11, OCI-AML3 and SET-2). Exploiting the mechanistic redundancy built in the library, we identified target-level sensitivities in MECOM-r AML cells and relative activity as compared to other AML subtypes.
# A collection of 2480 mechanistically annotated dugs (MIPE v5.0) was used to screen four 3q26.2 rearranged AML cell lines and three non-3q26.2 rearranged AML cell lines. This library purposely exploits redundancy by including multiple inhibitors of key onco-targets, while simultaneously encompassing mechanistic diversity, targeting more than 800 distinct mechanisms of action. Briefly, cells were seeded in 5 uL of growth media using a Multidrop Combi dispenser into 1536 well white polystyrene tissue culture treated plates (Corning) at a density of 500cells/well. For each cell-line, for each of the 2480 drugs in MIPE v5.0 library, an 11-point dose curve was generated via a 1536 pin-tool. Plates were incubated for 48 hr at standard incubator conditions, covered by a stainless steel gasketed lid to prevent evaporation. Cell viability was determined by luminescence based, Cell Titer Glo assay (Promega). In detail, 3 uL of Cell Titer Glo were added to each well and plates were incubated at room temperature for 15 min with a stainless-steel lid in place. Luminescence readings were taken using a Viewlux (PerkinElmer) with a 2 s exposure time per plate. Compound dose-response curves were normalized to DMSO and empty well controls on each plate. Quantitative drug activity data from dose-response curves was determined utilizing area Under the Curve (AUC) and Z-transformed AUC (Z-AUC, a mean-centering transformation applied to each individual cell-line screened).
# Potency is the fitted concentration of half-maximal effect.
SMILES,Potency,"viability, % of control",outcome
Cc1sc2c(c1C)C(c1ccc(Cl)cc1)=NC(CC(N)=O)c1nnc(C)n1-2 (stereo not given),66.1 nM (active),,
CC(=O)O[C@@]12CO[C@@H]1C[C@H](O)[C@@]1(C)C(=O)[C@H](O)C3=C(C)[C@@H](O)C[C@@](O)([C@@H](OC(=O)c4ccccc4)[C@H]21)C3(C)C,23500 nM (active),,
O=C1C=CC[C@@H]2[C@H]3CCCN4CCC[C@@H](CN12)[C@@H]34,,132%,
O=P1(N(CCCl)CCCl)NCCCO1 (stereo not given),,128%,
CC(C)(O)C(=O)Nc1ccc([N+](=O)[O-])c(C(F)(F)F)c1,16600 nM (active),,
CC1(C)CC(O)CC(C)(C)N1O,,108%,
CNCC(O)c1ccc(O)cc1 (stereo not given),,112%,
COC(=O)[C@@H](N)CCCN=C(N)N[N+](=O)[O-],,123%,
CC1(C)CC[C@]2(NC(=O)C(C)(F)F)CC[C@]3(C)[C@H](C(=O)C=C4[C@@]5(C)C=C(C#N)C(=O)C(C)(C)[C@@H]5CC[C@]43C)[C@@H]2C1,1180 nM (active),,
N#CC(O[C@@H]1O[C@H](CO[C@@H]2O[C@H](CO)[C@@H](O)[C@H](O)[C@H]2O)[C@@H](O)[C@H](O)[C@H]1O)c1ccccc1 (stereo not given in full),,67.3%,
CN1C(=O)COc2c(C(=O)NC3CN4CCC3CC4)cc(Cl)cc21 (stereo not given),,105%,
C[C@]12CC[C@H]3[C@@H](CCC4=CC(=O)CC[C@@]43C)[C@H]1CC[C@H]2OC(=O)CCC1CCCC1,,97.5%,
CN(C)c1cc2c(cc1Sc1nc3c(N)nccc3n1CCNCC(C)(C)C)OCO2,662 nM (active),,
O=C(CBr)N1CC([N+](=O)[O-])([N+](=O)[O-])C1,34000 nM (active),,
Cc1sc2c(c1C)C(c1ccc(Cl)cc1)=NC(CC(=O)Nc1ccc(O)cc1)c1nnc(C)n1-2 (stereo not given),296 nM (active),,
COC[C@@H](NC(C)=O)C(=O)NCc1ccccc1,,131%,
C/C(O)=C(\C#N)C(=O)Nc1cc(Br)ccc1Br,,114%,
CO/C1=C/C(C)=C\[C@@H](C)[C@@H](O)[C@@H](C)C/C(C)=C\C=C/[C@H](OC)[C@@H]([C@@H](C)[C@@H](O)[C@H](C)[C@@]2(O)C[C@@H](O)[C@H](C)[C@@H](C(C)C)O2)OC1=O,98.6 nM (active),,
O=C(Nc1ccncc1)C(=O)c1cn(Cc2ccc(Cl)cc2)c2ccccc12,296 nM (active),,
O=C(NCC1CCOCC1)c1cnc(Nc2ccc(Cl)cc2Cl)nc1C(F)(F)F,14800 nM (active),,

SMILES,Potency,"viability, % of control",outcome
CC(C)c1cccc(C(C)C)c1O,,121%,
C/C=C(\C)C(=O)N[C@@H](c1ccccc1)[C@@H](O)C(=O)O[C@H]1C[C@@]2(O)[C@@H](OC(=O)c3ccccc3)[C@@H]3[C@]4(OC(C)=O)CO[C@@H]4C[C@H](O)[C@@]3(C)C(=O)[C@H](OC(C)=O)C(=C1C)C2(C)C,26.3 nM (active),,
N[C@@H](Cc1ccc(N(CCCl)CCCl)cc1)C(=O)O,1480 nM (active),,
C=C(C)[C@@H]1CCC(C)=C[C@H]1c1c(O)cc(CCCCC)cc1O,18600 nM (active),,
CCCCCC[C@H]1C(=O)O[C@H](C)[C@H](NC(=O)c2cccc(NC=O)c2O)C(=O)O[C@@H](C)[C@@H]1OC(=O)CC(C)C,1320 nM (active),,
CN1[C@H]2CC(O)C[C@H]1[C@H]1O[C@H]12 (stereo not given in full),,139%,
COc1cc([C@@H]2c3cc4c(cc3[C@@H](O)C3COC(=O)C32)OCO4)cc(OC)c1O (stereo not given in full),372 nM (active),,
COCC1(CO)C(=O)C2CCN1CC2 (stereo not given),10500 nM (active),,
CN1CCN(c2ccc([N+](=O)[O-])c3no[n+]([O-])c23)CC1,14800 nM (active),,
NCC1(CC(=O)O)CCCCC1,,,inactive
C[C@@H]1CN(Cc2ccc(F)cc2)CCN1C(=O)COc1ccc(Cl)cc1NC(N)=O,14800 nM (active),,
C#C[C@]1(O)C=C[C@H]2[C@@H]3CCC4=CC(=O)CC[C@@H]4[C@H]3CC[C@@]21CC,18600 nM (active),,
C[C@]12Cc3cn[nH]c3C[C@@H]1CC[C@@H]1[C@@H]2CC[C@@]2(C)[C@H]1CC[C@]2(C)O,742 nM (active),,
Cc1[nH]nc2ccc(-c3cncc(OC[C@@H](N)Cc4c[nH]c5ccccc45)c3)cc12,263 nM (active),,
c1ccc2c(CN3CCNCC3)cccc2c1,,108%,
CC1(N2CCC(n3c([C@@H]4CCCNC4)nc4ccccc43)CC2)CCCCCCC1,16600 nM (active),,
C[C@@]12OC(=O)[C@]1([C@@H](O)[C@@H]1C=CCCC1)NC(=O)[C@@H]2CCCl,23.5 nM (active),,
Cc1sc2c(c1C)C(c1ccc(Cl)cc1)=N[C@@H](CC(=O)OC(C)(C)C)c1nnc(C)n1-2,209 nM (active),,
CCNC(=O)C[C@@H]1N=C(c2ccc(Cl)cc2)c2cc(OC)ccc2-n2c(C)nnc21,468 nM (active),,
CCN(CC)C(=O)c1ccc(C2=CC3(CCNCC3)Oc3cccc(O)c32)cc1,,36.5%,
